Source: the supplement of paper PMC13380429
Unmarked numbers belong to inactive results.

System: Vero E6 infected with SARS-CoV-2
Assay: inhibition of SARS-CoV-2 cytopathic effect; higher = more antiviral protection, active = above 15
Settings: 48 h

Row | SMILES | inhibition of SARS-CoV-2 cytopathic effect (1 nM) | inhibition of SARS-CoV-2 cytopathic effect (8.33 nM) | inhibition of SARS-CoV-2 cytopathic effect (100 nM) | inhibition of SARS-CoV-2 cytopathic effect (833.33 nM) | inhibition of SARS-CoV-2 cytopathic effect (10000 nM)
1 | Cn1nc(-c2ccc(C(F)(F)F)cc2)nc2c(=O)n(C)c(=O)nc1-2 [walrycin-B] | -1.05% | -0.74% | 1.15% | 12.5% | -12.8%
2 | O=C(O)CCCC[C@@H]1CCSS1 [thioctic-acid] | 0.04% | -0.43% | -1.56% | 1.13% | -3.32%
3 | CC1(C)O[C@@H]2C[C@H]3[C@@H]4C[C@H](F)C5=CC(=O)C=C[C@]5(C)[C@H]4[C@@H](O)C[C@]3(C)[C@]2(C(=O)CO)O1 [flunisolide] | -0.25% | 0.14% | -1.38% | -0.29% | -0.97%
4 | CN1C[C@@H]2C[C@H]1CN2c1cc2c(cc1F)c(=O)c(C(=O)O)cn2C1CC1 [danofloxacin] | 0.88% | -1.78% | 0.43% | 2.27% | 6.15%
5 | C=CC(=O)N1CCN(C(=O)CNc2cc(I)c(Cl)cc2O)CC1 [K-Ras(G12C)-inhibitor-12] | 3.63% | 2.32% | 7.62% | 24.7% (active) | 30.4% (active)
6 | C=CCN1CCc2nc(N)sc2CC1 [talipexole] | -0.94% | 1.41% | 0.94% | -0.07% | -2.07%
7 | CC1=C(/C=C/C(C)=C/C=C/C(C)=C/C=O)C(C)(C)CCC1 [retinaldehyde] | -0.27% | 1.56% | 3.22% | 6.75% | 10.4%
8 | COc1cc(OC)cc(C(=O)NNC(=O)Nc2cccc3ccccc23)c1 | 0.29% | -2.09% | -1.74% | 2.71% | -1.92%
9 | Cc1nccn1CC1CCc2c(c3ccccc3n2C)C1=O (stereo not given) [ondansetron] | 3.14% | 0.05% | -1.38% | -1.32% | 3.44%
10 | c1ccc(C(NCc2cccnc2)(c2ccccc2)c2ccccc2)cc1 | 1.69% | 4.02% | 1% | 1.58% | 2.26%
11 | Cc1ccc(S(=O)(=O)N2CCC[C@H]2c2ccc(F)cc2)cc1 | 0.31% | -0.49% | 0.49% | 1.4% | 0.86%
12 | CC[N+](CC)(CC(=O)Nc1c(C)cccc1C)Cc1ccccc1 [denatonium-benzoate] | -0.9% | -3.36% | -2.46% | -1.56% | -0.4%
13 | O=C(Nc1ccccc1)[C@]12C[C@H]1/C(=N\O)c1ccccc1O2 | 1.02% | 3.35% | -0.61% | -0.42% | 1.97%
14 | Clc1ccc(N/N=C(\c2ccccc2)c2ccccn2)nc1 | -0.45% | -0.79% | -1.98% | 9.6% | 16.5% (active)
15 | COc1ccc(C(=O)N2CCCC2=O)cc1 [aniracetam] | 0.63% | 0.43% | 0.75% | 0.1% | 0.6%
16 | O=C1CNC(=O)CN1 [piperazinedione] | -1.5% | -0.79% | -1.97% | -2.42% | -2.4%
17 | CC1(C)CNc2cc(NC(=O)c3cccnc3NCc3ccncc3)ccc21 [motesanib] | -2.26% | -1.53% | -1.67% | 1.7% | 1.82%
18 | CN1C(=O)CC(C)(c2ccccc2)C1=O (stereo not given) [methsuximide] | -1.1% | 0% | 1.03% | 0.88% | -0.14%
19 | CC[C@@H](Nc1c(Nc2cccc(C(=O)N(C)C)c2O)c(=O)c1=O)c1ccc(C)o1 [navarixin] | -0.8% | 1.26% | 0.77% | 1.8% | -2.11%
